ALDH1A1 block – inhibitors of human aldehyde dehydrogenase 1A1. P00352. Purified ALDH1A1, NADH fluorescence, propionaldehyde substrate. Potency, µM (top dose mostly 75.3 µM), for the others: at the top dose activity, negative = inhibition, most hits filed as inhibitors. actives 7.3% (n = 220,000). AID 1030; active = well fitted inhibition curve with a large enough effect, not every such curve was filed as active; inconclusive = small, poorly fitted or top-dose-only effect, or another doubt; inactive = no such curve, though single readings can be large or run the other way;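 note: potency is the fitted concentration of half-maximal effect; plate controls were no enzyme wells and a reference inhibitor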
PNC inhibitor – perinucleolar compartment assembly inhibition; PC3M PTB-GFP, PNC prevalence imaging, 16 h; stronger effect = lower value; activity change (PNC), negative = inhibition, % at 10 µM; actives 3.1% (n = 140,000);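 active = readout at or below -70, meaning at least 70% loss of cells showing the perinucleolar compartment, a nuclear body marking cancer cells; inconclusive = readout between -30 and a set limit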;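 note: plate controls were DMSO wells for no effect and camptothecin positive control wells for full effect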
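Compounds are pinned in duplicate onto adhered PC3M cells stably expressing GFP-tagged PTB and incubated 16 h at 37 C. Cells are then fixed, nuclei stained with Hoechst, and PNC-positive cells counted.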
NPSR antag – antagonists of human neuropeptide S receptor cAMP signaling | Q6W5P4 | CHO-NPSR cells, cAMP TR-FRET, antagonist mode | Potency, µM (series often up to 38.3 µM), for the others: at the top dose activity change, negative = inhibition, hits mostly inhibitors | actives 1% (n = 220,000); note: potency is the fitted concentration of half-maximal effect; nearly all actives have a fitted effect of over 50% in size
Target sequence (Q6W5P4 whole entry, looked up): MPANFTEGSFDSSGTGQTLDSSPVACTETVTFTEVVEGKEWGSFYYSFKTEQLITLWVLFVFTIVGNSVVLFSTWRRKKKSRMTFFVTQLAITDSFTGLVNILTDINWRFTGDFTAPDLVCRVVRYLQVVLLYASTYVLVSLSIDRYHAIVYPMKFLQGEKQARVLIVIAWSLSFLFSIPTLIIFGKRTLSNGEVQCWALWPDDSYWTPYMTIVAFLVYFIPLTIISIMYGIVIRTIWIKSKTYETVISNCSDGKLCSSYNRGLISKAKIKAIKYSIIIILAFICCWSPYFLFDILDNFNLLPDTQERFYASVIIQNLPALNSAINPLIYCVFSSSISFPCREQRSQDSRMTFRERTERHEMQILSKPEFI
IMPase Li inh – membrane-permeable IMPase blocker, potentiated with lithium; Potency, µM (highest dose often 59.4 µM), for the others: top-dose activity, negative = IMPase inhibition, actives largely listed as inhibitors; CHO-M1 cells, IP1 TR-FRET (IP-One), carbachol + lithium; actives 0.35% (n = 210,000);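 note: IP1 builds up when IMPase is blocked and the TR-FRET signal falls; potency is the fitted concentration of half-maximal effect; plate controls were basal vehicle for no effect and high inhibitor control for full effect; nearly all actives have a fitted effect of over 50% in size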
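Readout is a homogeneous TR-FRET IP1 immunoassay (Ex 320, Em 665 and 620), where raised cytosolic IP1 lowers signal. Cells were CHO-M1 treated 30 min at 37C with test compounds plus a little lithium; AC50 values came from Hill-equation fitting.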
HPGD inh – inhibitors of human 15-hydroxyprostaglandin dehydrogenase (HPGD); purified HPGD, NADH fluorescence kinetic, PGE2 substrate; Potency, µM, inactives show at the top dose activity change, negative = inhibition, hits mostly inhibitors; actives 4.3% (n = 150,000); AID 894; active = well fitted inhibition curve with a large enough effect, not every such curve was filed as active; inconclusive = small, poorly fitted or top-dose-only effect, or another doubt; inactive = no such curve, though single readings can be large or run the other way; note: potency is the fitted concentration of half-maximal effect
Target sequence (P15428 whole entry, looked up): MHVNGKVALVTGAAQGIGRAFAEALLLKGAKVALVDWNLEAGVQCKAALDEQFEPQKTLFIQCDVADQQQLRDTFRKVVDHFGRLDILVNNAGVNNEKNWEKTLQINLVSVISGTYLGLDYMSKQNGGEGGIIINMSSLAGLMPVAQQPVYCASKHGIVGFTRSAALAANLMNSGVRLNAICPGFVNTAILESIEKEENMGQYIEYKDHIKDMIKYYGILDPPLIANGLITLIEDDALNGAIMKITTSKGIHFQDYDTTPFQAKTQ
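NADH formation kinetics: reaction with 30 uM PGE2 and 1 mM NAD+ (final), 20 nM enzyme, Tris-HCl pH 8 with Tween 20, after 15 min compound preincubation at room temperature. Fluorescence change, last versus first of five reads.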
IMPase inh – IMPase inhibition in cells; CHO-M1 cells, IP1 accumulation, HTRF TR-FRET ratio; P97697; inhibition (IP1 accumulation), % at 46.1 µM; AID 901; 120,000 tested, under 10 active; active = well fitted curve in the direction sought with a large enough effect in the signal ratio, not every such curve was filed as active; inconclusive = small, poorly fitted or top-dose-only effect, or a change in a side signal; inactive = no such curve, though single readings can be large or run the other way; the % refers to the signal ratio;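 note: cells stimulated with carbachol in lithium chloride buffer; plate controls were DMSO basal wells for no effect and reference inhibitor wells for full effect; higher means more IMPase inhibition seen as more IP1 and lower FRET ratio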
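Seeded CHO-M1 cells were dosed with compound at up to 46 uM, stimulated with carbachol for 30 min, then lysed in IP-One detection reagents. Higher IP1 lowers the TR-FRET signal.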
* marks the source's active call; other numbers are inactive results; ? = inconclusive; . = not tested or not shown; [ ] = remark or other dose. A selection: hits, their analogues and other compounds. The true share with any hit is near 11%. Unless noted, calls come from the whole dose curve; as a rule, active = well fitted curve in the direction sought with a large enough effect; inconclusive = small, poorly fitted or top-dose-only effect, or another doubt; inactive = no such curve, though single readings can be large; an effect the other way counts as inactive or inconclusive. Unless noted, % is set by controls: 0 for no effect and ±100 for the full control effect.

SMILES	ALDH1A1 block	PNC inhibitor	NPSR antag	IMPase Li inh	HPGD inh	IMPase inh
Oc1ccc(N2CCN(C(c3ccccn3)c3nnnn3C3CCCC3)CC2)cc1 (centres undefined)	25µM*	338	-14%[46.1 µM]	8%	-27%	5
O=c1c2ccccc2nc(SCc2nc3ccccc3s2)n1Cc1ccco1	-5%	-85*	?	2%[38.3 µM]	-15%	5
O=C(CSc1nnc(COc2ccc(Cl)cc2)n1Cc1ccco1)c1ccccc1F	?	-2	?	12%[38.3 µM]	-2%	4
O=c1c(N2CCOCC2)nsnc1N1CCOCC1	25µM*	?	4%[46.1 µM]	.	.	9
Cc1nn(-c2nnc(NC3CCCCC3)nn2)c(C)c1Br	14µM*	-9	-27%	19%	16µM*	.
Cc1ccc(C(c2nnnn2CC2CCCO2)N2CCN(Cc3ccccc3)CC2)cc1 (centres undefined)	?	.	1%	-2%	.	.
CC(=O)Oc1cccc(-c2nc3ccccc3c(=O)o2)c1	?	.	13%	-1%	.	.
O=C1CSC2(CCCCC2)N1CCO	-1%	11	13%[46.1 µM]	.	.	12
COC(=O)Cn1c(=NC(=O)c2sc3ccccc3c2Cl)sc2cc(S(N)(=O)=O)ccc21	?	25	-7%	-17%	?	.
COc1cc(C(=O)NC(=S)Nc2ccc(N3CCCC3)cc2)cc(OC)c1OC	28µM*	28	16%[46.1 µM]	.	.	1
CCC(C)CCCCC(=O)NC(CCN)C(=O)NC(C(=O)NC(CCN)C(=O)NC1CCNC(=O)C(C(C)O)NC(=O)C(CCN)NC(=O)C(CCN)NC(=O)C(CC(C)C)NC(=O)C(Cc2ccccc2)NC(=O)C(CCN)NC1=O)C(C)O (centres undefined)	10%	.	.	3%	-2%	.
CCCOc1ccc(CN(CCC#N)C(=S)NC(=O)c2ccccc2)cc1	-4%	?	-18%	-6%	28µM*	.
Cc1onc(-c2c(Cl)cccc2Cl)c1C(=O)N[C@H]1C(=O)N2[C@H]1SC(C)(C)[C@H]2C(=O)O	8%[20.9 µM]	.	.	7%	10µM*	-1[20.6 µM]
CN(CCC#N)C(=O)COC(=O)c1ccccc1C(=O)c1ccc(Cl)c([N+](=O)[O-])c1	-11%	.	-29%	4%	.	.
CCOc1ccc2nc(SCc3ccc(OC)cc3)sc2c1	-11%	11	0%	11%	-24%	.
CCCCOC(=O)Nc1ccc(N(C)C)cc1	?	?	0%	17%	32µM*	.
C=CCn1c(SCC(=O)c2cccs2)nc2sc(C)cc2c1=O	11µM*	-18	?	47%[38.3 µM]	?	-1
COc1ccccc1NC(=O)CCC(=O)N/N=C(/C)c1ccc(C)cc1	3%	?	5%	9%	0%	.
CCOc1cc(N2CCOCC2)c(OCC)cc1NC(=O)CN1C(=O)NC(CC(C)C)C1=O (centres undefined)	3%	.	-8%	3%	.	.
CCN(CC)S(=O)(=O)c1ccc(C)c(NC(=S)Nc2cccc(S(=O)(=O)N3CCCCCC3)c2)c1	?	?	-37%	16%	-19%	.
CCOc1cc(C=O)cc(Cl)c1OCC(N)=O	7.1µM*	.	11%	5%	.	.
CCNc1ncc2nc(-c3ccc(Cl)cc3)c(=O)n(Cc3cccc(OC)c3)c2n1	2%	.	.	?	.	.
CC(C)(C)c1ccc(S(=O)(=O)N2CCCCC2C(=O)NCc2ccccn2)cc1 (centres undefined)	4µM*	?	-7%[46.1 µM]	49%[38.3 µM]	-14%	7
CCc1ccccc1NC(=O)Nc1cccn(Cc2ccccc2F)c1=O	?	.	53%	5%	.	.
O=Cc1cccn1-c1nccc(-c2ccco2)n1	22µM*	.	-3%	-12%	.	.
SMILES	ALDH1A1 block	PNC inhibitor	NPSR antag	IMPase Li inh	HPGD inh	IMPase inh
O=C1c2c(O)ccc(O)c2C(=O)c2c(NCCNCCO)ccc(NCCNCCO)c21	?	.	10µM*	30%	-6%	?
CC(C)OCCCNC1=C(Cl)C(=O)c2ccccc2C1=O	.	.	10µM*	.	.	.
Cc1ccccc1NC(=O)Cn1cccc1	8%	?	-1%[46.1 µM]	-1%[38.3 µM]	32µM*	3
COc1cc(OC)c2c(-c3ccccc3)cc(=O)oc2c1C(CC(=O)N1CCCC1)c1ccc2c(c1)OCO2 (centres undefined)	.	.	-33%	.	.	.
Cc1ccc(O)c(C(=O)c2cc(C#N)c(=O)n(-c3c(C)n(C)n(-c4ccccc4)c3=O)c2)c1	9%	-15	0%[46.1 µM]	-4%[38.3 µM]	0%	0
C=CCSc1nc2c(c(=O)[nH]c(=O)n2C)n1Cc1ccc(C)cc1	-11%	?	-12%[46.1 µM]	-4%	25µM*	2
C=C(C)COc1ccc(-c2ncncc2Oc2ccc(OC)cc2)c(O)c1	20µM*	15	?	37%[38.3 µM]	18µM*	?
COc1cccc(NC(=O)CN(c2cccc(F)c2)S(C)(=O)=O)c1	14%	29	-18%[46.1 µM]	17%[38.3 µM]	-8%	-15
O=C(NCCCN1CCCC1=O)c1ccc2c(=O)n(-c3ccccc3F)c(=S)[nH]c2c1	?	.	-10%	4%	.	.
Cc1ccc(N=Cc2c(O)n(-c3ccc4c(c3)OCO4)c(=O)c3ccccc23)cc1	-5%	16	-5%[46.1 µM]	41%[38.3 µM]	-11%	4
CCc1nnc(NS(=O)(=O)c2ccc(NC(=S)NC(=O)/C=C/c3ccc(C(C)C)cc3)cc2)s1	-73%	15	?	4%[38.3 µM]	25µM*	10
CCOC(=O)c1c(NC(=O)C2CCCO2)sc(C)c1C (centres undefined)	14µM*	.	-21%	28%	.	.

High-throughput results deposited in PubChem BioAssay by National Center for Advancing Translational Sciences (NCATS).
